Screens: PubChem BioAssay, Broad Institute
NOMO-1 viab – STK33 inhibitor candidate reducing NOMO-1 cell viability; NOMO-1 AML viability, CellTiter-Glo luminescence, 72 h; inhibition, % (concentration not given with the values); 37,000 compounds, 7.5% hits; AID 2330; in the data active = inhibition above about 80%; inconclusive = no clear call, values can overlap the other calls
Hedgehog inh – blocks Sonic Hedgehog signaling | Shh-LIGHT2 Gli-luciferase reporter, 30 h | inhibition, % (concentration not given with the values) | 22,000 compounds, 2.1% hits;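 active = mean inhibition across valid replicates above about 65%, limit read from the data; inconclusive = mean under the limit, yet half or more replicates past it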;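 also: pathway switched on by Shh-conditioned medium diluted 1 in 25 in low serum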
MITF inhib – inhibitors of MITF; inhibition, % (concentration not given with the values); 37,000 compounds, 0.28% hits; TRPM1 promoter luciferase, luminescence, 24 h; in the data active = inhibition above about 85%; inconclusive = no clear call, values can overlap the other calls; inactive = below about 68%;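 also: human melanocyte line stably carrying TRPM1 promoter luciferase reporter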
The depositor's hits bear a star; ? = inconclusive; . = no result given. Most compounds without a hit are left out; they make up all but 7.8% or so of the library.

SMILES	NOMO-1 viab	Hedgehog inh	MITF inhib
O=C(c1ccc(NS(=O)(=O)c2cccc3cccnc23)cc1)N1CCOCC1	-11	.	-2
C[C@H]1CN([C@@H](C)CO)C(=O)c2cccc(NC(=O)NC3CCCCC3)c2O[C@H]1CN(C)Cc1ccc(-c2ccccc2)cc1	30	-3	4
Cn1c(N2C(=O)c3cccc4cccc(c34)C2=O)nc2ccccc21	16	86*	-25
C=C1C(=O)O[C@@H]2C[C@@]3(C)[C@@H](O)C[C@@H](O)C(=C)[C@@H]3C[C@H]12	83*	38	26
C[C@H](CO)N1C[C@H](C)[C@@H](CN(C)Cc2ccccc2)Oc2c(NC(=O)Nc3ccc(C(F)(F)F)cc3)cccc2C1=O	115*	-43	46
O=C(CSc1nc2sc3c(c2c(=O)n1Cc1ccco1)CCC3)N1CCCc2ccccc21	18	.	4
Cc1cc(Cl)ccc1NC(=O)CN(c1cccc(Cl)c1)S(C)(=O)=O	9	.	4
C[C@@H]1CN([C@H](C)CO)C(=O)c2cc(NC(=O)Nc3ccc(C(F)(F)F)cc3)ccc2O[C@H]1CN(C)Cc1ccc(Oc2ccccc2)cc1	58	-31	0
Cc1ccc(S(=O)(=O)N(C)C[C@@H]2Oc3c(NC(=O)NC4CCCCC4)cccc3C(=O)N([C@@H](C)CO)C[C@@H]2C)cc1	26	100*	32
CCOC(=O)c1cc(C#N)c(Sc2ccc(C)cc2)nc1C(F)(F)F	?	34	12
O=C(CCc1nc(-c2ccccc2F)no1)Nc1ccccc1Cl	24	.	-26
O=C(O)CCC(=O)Cc1ccccc1	3	7	?
C[C@H](CO)N1C[C@H](C)[C@H](CN(C)Cc2ccc(C(=O)Nc3ccccc3N)cc2)Oc2c(NC(=O)C3CC3)cccc2C1=O	122*	.	30
COc1ccc(CC(=O)Nc2ccc(S(N)(=O)=O)cc2)cc1OC	11	.	2
COc1ccc(OC(C)C(=O)Nc2ccccc2C#N)cc1 (stereo unspecified)	-31	.	-25
CCC(C)c1cc(N)nc2nc3ccccc3n12 (stereo unspecified)	23	20	12
CCn1c(SCC(=O)Nc2ccccc2F)nnc1-c1ccccc1	-8	.	-8
Cc1cccc(N(CC(=O)O)S(C)(=O)=O)c1C	11	.	-9
CCOC(=O)c1c(NC(=O)c2ccc(-c3ccccc3[N+](=O)[O-])o2)sc2c1CCCC2	-10	.	-13
Cc1ccccc1NC(=O)C1CC=CCC1C(=O)O (stereo unspecified)	-13	.	11
CCOC(=O)C(Cc1ccc(O)cc1)NC(C)=O (stereo unspecified)	-2	-24	5
COc1ccccc1CC(=O)Nc1ccc(-c2noc(-c3ccccc3C)n2)cc1	-5	.	-15
COc1ccc(S(=O)(=O)Nc2ccc3c(c2)CC(=O)N([C@H](C)CO)C[C@@H](C)[C@H](CN(C)Cc2ccc(Cl)c(Cl)c2)O3)cc1	112*	37	12
CC(=O)c1cccc(NC(=O)NCc2cnn(C)c2)c1	-8	.	10
Cc1cccc(OCC(=O)Nc2cccc(-c3nc4ccccc4s3)c2)c1	-8	.	-14
SMILES	NOMO-1 viab	Hedgehog inh	MITF inhib
COc1ccc(S(=O)(=O)Nc2ccc3c(c2)CC(=O)N([C@@H](C)CO)C[C@@H](C)[C@@H](CN(C)Cc2ccc(Oc4ccccc4)cc2)O3)cc1	?	23	9
C[C@@H]1CN([C@H](C)CO)C(=O)Cc2cc(NS(=O)(=O)c3ccc(F)cc3)ccc2O[C@H]1CN(C)Cc1ccc(C(=O)Nc2ccccc2N)cc1	?	.	-14
C[C@H](CO)N1C[C@H](C)[C@H](CN(C)CC2CCCCC2)Oc2ccc(NC(=O)Nc3ccc(F)cc3)cc2CC1=O	95*	.	-4
CCC(=O)NC(c1ccco1)c1cc(Cl)c2cccnc2c1O (stereo unspecified)	126*	104*	46
Cc1ccc(S(=O)(=O)Nc2cccc3c2O[C@@H](CN(C)Cc2ccc(-c4ccccc4)cc2)[C@@H](C)CN([C@@H](C)CO)C3=O)cc1	91*	28	8
O=C(Cn1cnc2ccccc2c1=O)Nc1ccccc1[N+](=O)[O-]	12	.	-8
CC(Sc1nc(-c2ccccc2)cc(-c2ccccc2)n1)C(=O)Nc1ccccc1 (stereo unspecified)	57	.	22
CCC1(C)Cc2c(sc3nnn(CC(=O)Nc4ccc(OC)cc4OC)c(=O)c23)CO1 (stereo unspecified)	13	.	10
Cn1c(CN2CCOCC2)nnc1SCC(=O)Nc1ccc2ccccc2c1	34	.	-5
Cn1c(SCCC(=O)O)nnc1-c1ccncc1	6	.	-5
C[C@H](CO)N1C[C@H](C)[C@@H](CN(C)Cc2ccc(-c3ccccc3)cc2)Oc2ccc(NC(=O)Nc3ccc(C(F)(F)F)cc3)cc2C1=O	122*	3	9
CCc1cc(C(=O)OC)c(NC(=S)Nc2ccc(S(=O)(=O)N3CCOCC3)cc2)s1	-27	.	9
Cc1noc(C)c1S(=O)(=O)Nc1cccc2c1O[C@H](CN(C)S(=O)(=O)c1ccc(Cl)cc1)[C@H](C)CN([C@@H](C)CO)C2=O	78	-58	15
O=C1N=c2ccccc2=N/C1=N\C(=S)Nc1ccccc1	122*	40	9
COc1ccc2c(c1)OCC(Cc1ccc(OC)c(OC(C)=O)c1)C2=O (stereo unspecified)	108*	3	4
Cc1ccc([N+](=O)[O-])cc1S(=O)(=O)NCCOc1ccccc1Cl	-9	.	4
COc1cc(Cl)c(C(Nc2ccccn2)c2cc(Cl)c3cccnc3c2O)cc1OC (stereo unspecified)	110*	.	63
C[C@@H]1CN([C@@H](C)CO)C(=O)Cc2cc(NS(=O)(=O)c3cccs3)ccc2O[C@@H]1CN(C)Cc1ccc(Oc2ccccc2)cc1	97*	39	26
Cc1cc(C)cc(N(C(C)C(=O)O)S(C)(=O)=O)c1 (stereo unspecified)	-12	.	-6
C[C@@H]1CN([C@H](C)CO)C(=O)Cc2cc(NS(=O)(=O)c3ccccc3)ccc2O[C@H]1CN(C)Cc1ccccc1	20	17	2
CNc1nc(NC(C)C)nc(Oc2ccc(=O)[nH]n2)n1	3	.	3
O=C(CCN1CCCCC1)Nc1ccc(Cl)cc1	-16	-15	9
C[C@H]1CN([C@@H](C)CO)C(=O)Cc2cc(NC(=O)Nc3ccc(F)cc3)ccc2O[C@H]1CN(C)CC1CCCCC1	105*	-18	-22
